Data published in PMC4336329 (PLoS ONE, 2015).
Screen size: about 310,000 compounds; about 2,200 (0.71%) showed an effect of 50% or more. The effect is printed as a negative number. This excerpt belongs to a sample that is enriched for strong results.

Biological target: human ether-à-go-go-related gene (hERG) potassium channel (human, UniProt Q12809)
Test: primary screen, population patch clamp on CHO cells stably expressing hERG; higher = less effect of the substance

Sequence of human ether-à-go-go-related gene (hERG) potassium channel (Q12809 whole entry, looked up): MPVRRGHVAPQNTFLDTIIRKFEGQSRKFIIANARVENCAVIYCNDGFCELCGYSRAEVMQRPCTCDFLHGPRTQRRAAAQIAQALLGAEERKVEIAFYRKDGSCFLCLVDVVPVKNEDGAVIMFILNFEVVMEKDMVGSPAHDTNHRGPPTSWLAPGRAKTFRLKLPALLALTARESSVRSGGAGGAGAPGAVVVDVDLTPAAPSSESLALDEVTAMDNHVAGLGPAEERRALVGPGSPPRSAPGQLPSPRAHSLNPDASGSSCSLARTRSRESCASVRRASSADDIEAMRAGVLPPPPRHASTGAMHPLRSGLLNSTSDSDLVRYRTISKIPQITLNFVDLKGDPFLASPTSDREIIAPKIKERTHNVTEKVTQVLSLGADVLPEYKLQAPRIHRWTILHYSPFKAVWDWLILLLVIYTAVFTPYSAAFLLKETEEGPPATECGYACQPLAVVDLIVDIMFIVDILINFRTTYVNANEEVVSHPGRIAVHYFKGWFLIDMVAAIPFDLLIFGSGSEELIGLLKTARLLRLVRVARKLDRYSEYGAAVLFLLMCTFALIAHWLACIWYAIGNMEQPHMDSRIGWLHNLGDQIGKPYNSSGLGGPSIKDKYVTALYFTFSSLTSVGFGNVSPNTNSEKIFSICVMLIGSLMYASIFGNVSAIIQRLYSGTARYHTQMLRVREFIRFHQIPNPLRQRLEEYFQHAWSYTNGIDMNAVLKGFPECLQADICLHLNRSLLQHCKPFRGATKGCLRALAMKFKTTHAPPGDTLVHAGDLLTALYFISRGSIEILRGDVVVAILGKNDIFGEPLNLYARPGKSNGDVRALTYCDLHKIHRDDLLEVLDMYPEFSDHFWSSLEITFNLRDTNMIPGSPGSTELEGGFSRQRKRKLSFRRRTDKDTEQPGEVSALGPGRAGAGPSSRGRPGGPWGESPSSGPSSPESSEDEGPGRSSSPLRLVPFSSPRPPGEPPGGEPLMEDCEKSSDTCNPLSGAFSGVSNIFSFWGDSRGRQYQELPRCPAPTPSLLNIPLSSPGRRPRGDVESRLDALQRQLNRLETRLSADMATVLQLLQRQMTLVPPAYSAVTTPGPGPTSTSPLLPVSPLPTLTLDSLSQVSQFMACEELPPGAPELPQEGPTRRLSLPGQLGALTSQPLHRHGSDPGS

SMILES	hERG current change (%, negative = inhibition) at 1uM [%]
CCOC(=O)C1(CC2CCCCO2)CCN(Cc2cc(F)ccc2-n2cccn2)CC1 (stereo not drawn)	-14.9
CCOc1ccc(-n2c(-c3ccc(Cl)cc3)c[n+]3c2SCC3)cc1.[Br-]	-60.8
CC(=O)Nc1cc(C(C)(C)C)c(O)c(C(C)(C)C)c1	13.4
O=C(CCN1CCN(C/C=C/c2ccccc2)CC1)Nc1ccc(Cl)cc1	-74.1
CCOC(=O)c1c(NC(=O)c2ccccc2C(=O)O)sc2c1CCC2	2.17
COc1ccccc1C(=O)Nc1ccnn1C1CCN(C/C=C/c2ccccc2)CC1	-85.6
CCN(CC)CC(=O)Nc1ccc(Cl)cc1C(=O)c1ccccc1	6.87
CC(=O)c1cccc(NC(=O)C(NC(C)C)c2ccccc2)c1 (stereo not drawn)	10
COc1cccc(-c2nc(CS(=O)(=O)CC(=O)NCCCN3CCOCC3)c(C)o2)c1	10.9
CC(=O)Nc1cccc(OCc2c(F)cccc2Cl)c1	4.98
CCN1CCN(CC(=O)Nc2cc(C(F)(F)F)ccc2OCCOC)CC1.O=C(O)C(=O)O	-70.9
Cc1ccc([N+](=O)[O-])c(OCCCN2CCCCCC2)c1.O=C(O)C(=O)O	-14.5
Cc1cc(OCC(=O)NC2CCN(Cc3ccccc3)CC2)c2c(C)c(C)c(=O)oc2c1	7.38
CCOC(=O)c1oc2ccccc2c1NC(=O)c1cccs1	0.447
COc1cc(/C=C2/C(=O)NN(c3ccc(F)cc3)C2=O)cc([N+](=O)[O-])c1O	8.07
COc1cccc(C(=O)C2CCCN(Cc3cccc(C)n3)C2)c1 (stereo not drawn)	-30.1
Cn1c(SCC(=O)NCCN2C(=O)CSC2=O)nc2ccccc2c1=O	7.27
COCCCC1CCN(C(=O)C2CCC(=O)N(CC3CCCCC3)C2)CC1 (stereo not drawn)	2.85
O=C1c2ccccc2C(=O)N1CCSc1nnc(-c2ccco2)n1Cc1ccccc1	-51.1
CC1CC(C)CN(CCCCOc2ccc([N+](=O)[O-])cc2)C1.O=C(O)C(=O)O (stereo not drawn)	-80.3
O=C(c1nn(Cc2ccccc2)c(=O)c2ccccc12)N1CCN(c2ccccn2)CC1	-14.5
N=c1c(C(=O)NCCN2CCOCC2)cc2c(=O)n3ccccc3nc2n1CCc1ccccc1	-33.1
Cc1ccc(CS(=O)(=O)CCC(=O)NCCC(C)C)cc1	6.06

SMILES	hERG current change (%, negative = inhibition) at 1uM [%]
CC(C)(C)Sc1ccc([N+](=O)[O-])cc1C(=O)Nc1ccncc1	0.86
CN(C)c1ccc(/C=C(\NC(=O)c2ccccc2)C(=O)NCCCn2ccnc2)cc1	9.45
O=C(O)C1CCCN1c1nc(-c2ccc(Cl)c(Cl)c2)cc(C(F)(F)F)n1 (stereo not drawn)	7.97
S=C1N(c2ccccc2)C(c2ccccc2)N2CCCN12 (stereo not drawn)	6.76
CCOC(=O)c1cc2cc(OCc3ccccc3)ccc2nc1C	8.83
O=C(COc1coc(CN2CCN(c3ccccc3)CC2)cc1=O)Nc1ccccc1	10.3
CC(C)(C)NC(=O)Cn1c(SCC(=O)Nc2nccs2)nc2ccccc21	10.4
Cc1cc(C)cc(NC(=O)CSc2nnc(CNC(=O)c3ccco3)n2C)c1	14.2
CCOC(=O)c1ccc(NC(=O)COc2coc(CN3CCc4ccccc43)cc2=O)cc1	8.2
NC(=O)c1ccccc1NC(=O)CN1CCCCCC1	13.4
CC1CCCN(CCOCCOc2ccc(Br)cc2Cl)C1.O=C(O)C(=O)O (stereo not drawn)	-7.22
CCCCCn1c(=N)n(CC(O)COc2ccccc2OC)c2ccccc21.Cl (stereo not drawn)	-86.3
CCC(C)C(=O)N[C@@H](c1ccccc1)[C@@H](O)C(=O)O[C@H]1C[C@@]2(O)[C@@H](OC(=O)c3ccccc3)C3[C@](C)(C(=O)[C@H](OC(C)=O)C(=C1C)C2(C)C)[C@@H](O)C[C@H]1OC[C@@]31OC(C)=O (stereo partly drawn)	7.34
COc1ccc(-n2c(SCC(=O)Nc3nccs3)nnc2-c2ccoc2C)cc1	-79.4
OCC1(Cc2ccc(F)cc2F)CCCN(Cc2ccc(Cl)cc2)C1 (stereo not drawn)	-15
Cc1cc(C)cc(N(C(=O)CCC(=O)Nc2ccccn2)C(C(=O)NC(C)C)c2ccc(O)cc2)c1 (stereo not drawn)	1.99
COc1ccc(C(=O)N(C)C2CCCN(Cc3ccccc3F)C2)cc1OC (stereo not drawn)	10.2
CCCN(c1ccc(OCC)cc1)S(=O)(=O)c1ccc2c(c1)CCN2C(=O)CCC(=O)O	12.5
COc1ccc(S(=O)(=O)N2CCCCCC2)cc1C(=O)N(C)Cc1ccccc1F	6.9
CCC(=O)c1ccc(OCC(O)Cn2nc(C)c(Br)c2C)cc1 (stereo not drawn)	-100
CCOc1cccc(NC(=O)C2CC(=O)N(C)C(=Nc3cccc(F)c3)S2)c1 (stereo not drawn)	9.17
CON(c1nc(Cl)nc(N(C)C)n1)S(=O)(=O)c1ccccc1Cl	6.38
CC(Nc1nc(N2CCN(CCO)CC2)nc2ccccc12)c1ccccc1 (stereo not drawn)	-25.9

SMILES	hERG current change (%, negative = inhibition) at 1uM [%]
COCc1[nH]nc2c1C(c1ccc(OC)c(OC)c1)C(C#N)=C(N)O2 (stereo not drawn)	10.6
CN(C)c1ccc(CNc2nc(-c3ccccc3)nn2S(C)(=O)=O)cc1	14.6
CCOc1ccc(CCNC(=O)CS(=O)(=O)Cc2nc(-c3ccc(OC)cc3)oc2C)cc1	-0.117
CCOC(=O)c1ccc(NC(=O)N2C[C@@H]3C[C@@H](C2)c2cccc(=O)n2C3)cc1	7.4
COC(=O)Cc1c(O)ccn(Cc2ccccc2OC)c1=O	10.5
COc1ccccc1C(=O)C1CCCN(Cc2ccc(Oc3ncccn3)cc2)C1 (stereo not drawn)	-0.388
Cc1cccc(NC(=O)CN2CCN(C(=O)C3CCCO3)CC2)c1C (stereo not drawn)	5.32
COc1ccc(CNCCC(c2ccccc2)c2ccc3c(c2)OCO3)cc1.Cl (stereo not drawn)	-68.7
O=C(OCCNC(=O)c1ccc2ccccc2n1)c1ccc(F)cc1	4.77
CC(CCc1ccc(O)cc1)NCCC(c1ccccc1)c1ccccc1 (stereo not drawn)	-84.2
CN(C)/N=C/C=C1\CCC/C(=C/c2cccs2)C1=O	7.9
COc1ccc(C2c3ccc4ccccc4c3Oc3ncn(CCCO)c(=N)c32)cc1 (stereo not drawn)	-40.6
CCN1CCN(CCCNC(=O)CCC(=O)N2CCOc3ccc(Cl)cc32)CC1	6.48
O=C1C=C(NCc2ccc3c(c2)OCO3)CC(c2ccccc2)C1 (stereo not drawn)	-81.9
CCCCCC(O)(CCN1CCCCC1)c1ccccc1.Cl (stereo not drawn)	-84.7
Oc1[nH]c2ccccc2c1C1=NCCCCC1	3.28
COc1ccc(/C=N\NC(=O)c2ccccc2F)cc1COc1ccc(F)cc1	16.6
CCCCn1c(N)c(N(CC(C)C)C(=O)c2cccc(S(=O)(=O)N3CCCCCC3)c2)c(=O)[nH]c1=O	4.52
COc1ccc(CSC2=NCCN2)cc1Br	10.8
CCn1nc(C(C)C)cc1C(=O)N1CCCC(CO)(Cc2ccc(F)cc2F)C1 (stereo not drawn)	5.81
COc1ccccc1OCC(O)Cn1c(=N)n(CCN2CCCCC2)c2ccccc21.Cl (stereo not drawn)	-27.9
O=C(c1ccc(OC2CCN(CCCc3ccccc3)CC2)cc1)N1CCCC1	-55.2
O=C(/C=C/c1cccnc1)c1cc(F)ccc1O	8.59

SMILES	hERG current change (%, negative = inhibition) at 1uM [%]
COc1ccc(C(=O)C2CCCN(Cc3c[nH]c4ccccc34)C2)c(OC)c1 (stereo not drawn)	-58.8
COc1ccc(Nc2nnc(C)c3ccccc23)cc1C(N)=O	16.1
Cc1nn(Cc2ccccc2)c(C)c1NC(=O)CSc1nc2c(c(C(F)(F)F)n1)CCc1ccccc1-2	2.11
CN(C)c1ccc(/C=C(\NC(=O)c2ccccc2)C(=O)NCCN2CCOCC2)cc1	8
Cc1ccc2nc3c(c(Nc4ccc5c(c4)OCCO5)c2c1)CCC3.Cl	-5.67
CC(C(=O)Nc1cccc([N+](=O)[O-])c1)N1CCN(C/C=C/c2ccccc2)CC1 (stereo not drawn)	-74.2
COc1ccc(CN(C)C(=O)c2cc(S(=O)(=O)N3CCCCCC3)ccc2OC)cc1OC	4.44
Cc1nnsc1C(=O)N1CCN(c2ccc(C#N)cn2)CC1	3.48
COc1cccc(OC)c1C(=O)Nc1nc2ccc([N+](=O)[O-])cc2s1	16.1
Cc1cc(F)c(F)c(C(=O)N2CCC(C)CC2)c1Cl	5.24
NS(=O)(=O)c1cccc2c1c([N+](=O)[O-])cc1nc([O-])c([O-])nc12.[Na+]	20.2
Cc1cc(=O)n2nc(N3CCCC3C(=O)Nc3cccc(Cl)c3C)sc2n1 (stereo not drawn)	12.5
O=c1[nH]c2ccccc2cc1CN(Cc1cccnc1)S(=O)(=O)c1ccc([N+](=O)[O-])cc1	-5.07
CC1CCCN(CCCNC(=O)c2nn(C)c3c2CSc2ccccc2-3)C1 (stereo not drawn)	-66.2
COc1ccc(C(=O)C(OC(=O)c2ccccc2)c2ccccc2)cc1 (stereo not drawn)	2.14
Clc1ccc(C[n+]2c(-c3ccccc3)cc(-c3ccccc3)cc2-c2ccccc2)cc1.[O-][Cl+3]([O-])([O-])[O-]	-25.5
CCOc1ccc2nc(NCCO)[nH]c2c1	10.9
O=C1NCCc2c1[nH]c1ccccc21	-4.21
CCCCCn1c(N)c(C(=O)NCCN2CCOCC2)c2nc3ccccc3nc21	-0.506
COc1cc(CCC(=O)N2CCN(c3ccccc3)CC2)cc(OC)c1OC	-0.0932
Cc1nn(CC(=O)Nc2cccnc2)c(=O)c2ccccc12	-9.14
